Screens: PubChem, National Center for Advancing Translational Sciences (NCATS)
IL-1B inflam inh = inhibitors of inflammasome signaling (IL-1 beta secretion); 360,000 tested, 4.7% active; AID 743279; activity change, % at 57.5 µM; THP-1 LPS/ATP IL-1B secretion, AlphaLISA, 16 h; stronger effect = lower value; in the data active = activity change below about -50%; inconclusive = mostly about -30% to -49%
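THP-1 cells pretreated 1 hr with compounds (up to 57.5 uM final), then stimulated with LPS (250 ng/mL final) plus ATP (1.25 mM final); secreted IL-1B measured by AlphaLISA after 16 hr, decreased signal indicating inhibition.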
ATXN2 expr inh = ATXN2 expression inhibition. 360,000 tested, 0.72% active. HEK-293 ATXN2-luciferase reporter, luminescence, 24 h. Potency, µM (series often up to 57 µM), actives largely listed as inhibitors; note: nearly all actives have a fitted effect of over 55% in size
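ATXN2-luciferase reporter cells (luciferase flanked by upstream and downstream ATXN2 gene portions) were treated 24 h at 37 °C with compounds at up to 57 uM. SteadyGlo luminescence gave expression; GF-AFC fluorescence gave viability.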
USP2a block = USP2a (human) protease inhibition. O75604. USP2 core, Ub-CHOP2 coupled fluorogenic reporter, 485/531. Potency, µM (top dose mostly 38.3 µM), usual class: inhibitors. 330,000 tested, 0.01% active. AID 463254
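Deubiquitinase activity read as fluorescence (485/531 nm) after Ub-CHOP2 cleavage activates the enterokinase reporter on its substrate; USP2 core 10nM, Ub-CHOP2 and substrate 25nM each, 30min compound preincubation then 60min RT; data normalized to NEM, curves fitted.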
ATXN viability = cell viability loss in ATXN counter-screen. S2 cells (HEK-293 line with an ATXN2-luciferase reporter) viability, CellTiter-Fluor protease fluorescence, 24 h. Potency, µM (doses to about 56.7 µM), hits mostly cytotoxic. 400,000 tested, 0.49% active. AID 651635; note: nearly all actives have a fitted effect of over 40% in size
USP1-UAF1 inh = blocks the human USP1/UAF1 deubiquitinase complex; O94782; recombinant USP1/UAF1, Ub-Rhodamine cleavage fluorescence; Potency, µM (titrated, usually from 57.1 µM), actives largely listed as inhibitors; 390,000 tested, 0.23% active; AID 743255; note: nearly all actives have a fitted effect of over 60% in size
Target sequence (O94782 whole entry, looked up): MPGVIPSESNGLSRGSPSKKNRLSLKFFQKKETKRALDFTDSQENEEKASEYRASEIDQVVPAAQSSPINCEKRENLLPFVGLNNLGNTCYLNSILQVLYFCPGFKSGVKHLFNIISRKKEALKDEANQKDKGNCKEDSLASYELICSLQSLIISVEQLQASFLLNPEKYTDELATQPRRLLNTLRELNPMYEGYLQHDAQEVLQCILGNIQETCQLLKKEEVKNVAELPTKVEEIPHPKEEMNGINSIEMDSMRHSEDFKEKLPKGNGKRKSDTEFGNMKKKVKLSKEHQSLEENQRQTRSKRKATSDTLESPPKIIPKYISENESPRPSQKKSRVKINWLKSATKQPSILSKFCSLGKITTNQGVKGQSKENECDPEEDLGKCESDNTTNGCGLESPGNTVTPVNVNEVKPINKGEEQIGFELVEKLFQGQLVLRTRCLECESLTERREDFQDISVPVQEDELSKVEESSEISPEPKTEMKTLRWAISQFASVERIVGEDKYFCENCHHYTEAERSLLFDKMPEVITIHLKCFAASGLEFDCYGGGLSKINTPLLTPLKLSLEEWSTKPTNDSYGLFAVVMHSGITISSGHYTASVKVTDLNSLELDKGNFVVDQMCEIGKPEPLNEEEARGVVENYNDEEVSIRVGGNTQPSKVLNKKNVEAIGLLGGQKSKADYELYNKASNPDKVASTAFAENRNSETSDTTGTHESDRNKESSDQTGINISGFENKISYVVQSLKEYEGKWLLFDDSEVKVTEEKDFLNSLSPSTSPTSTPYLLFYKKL
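Step one: compound is pinned into 1nM USP1/UAF1 in HEPES pH 7.8 buffer with TCEP. Step two: 15 min room-temperature incubation. Step three: Ub-Rho (150nM final) starts cleavage, tracked by fluorescence over six one-minute reads.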
Of the large screens only hits and unclear results are named; the others gave an inactive call; ! = not confirmed by another sample. Hits are enriched below; roughly 4.8% of the tested compounds scored in any of these assays. Unless noted, calls come from the whole dose curve; as a rule, active = well fitted curve in the direction sought with a large enough effect; inconclusive = small, poorly fitted or top-dose-only effect, or another doubt; inactive = no such curve, though single readings can be large; an effect the other way counts as inactive or inconclusive.

O=C(NNC(=O)c1cc(-c2ccccc2)nc2ccccc12)Nc1cccc(Cl)c1	ATXN viability inconclusive
CCCn1c(=N)c(C(=O)NCC2CCCO2)cc2c(=O)n3cccc(C)c3nc21 (centres undefined)	IL-1B inflam inh inconclusive (no result: ATXN viability)
Cc1cccc(C)c1N=Nc1c(C)cc(O)cc1C	IL-1B inflam inh -89.3, ATXN viability inconclusive
CN(CC(=O)Nc1ccccc1Cl)C(=O)COC(=O)c1nc(Cl)c(Cl)c(Cl)c1Cl	IL-1B inflam inh -67, ATXN2 expr inh inconclusive, USP1-UAF1 inh inconclusive (no result: ATXN viability)
O=C(OCCc1cc2ccccc2c(=O)o1)c1cccc(Br)c1	none
NC(Cc1ccc(Cl)cc1)c1csc(NC(=O)Nc2ccccc2)n1 (centres undefined)	ATXN2 expr inh inconclusive, ATXN viability inconclusive (no result: USP2a block, USP1-UAF1 inh)
CCN(C(=O)CSc1ccc2ccccc2n1)C1CCCCC1	IL-1B inflam inh -69, ATXN viability inconclusive
CCOc1ccccc1OCCCCn1c(-c2ccc(Cl)cc2)nc2ccccc2c1=O	none (no result: IL-1B inflam inh, USP2a block)
O=[N+]([O-])c1cc(Cl)c(Cl)c(Cl)c1Cl	IL-1B inflam inh -93
O=C(COC(=O)c1cc(S(=O)(=O)N2CCCCC2)ccc1N1CCOCC1)c1ccc(F)cc1	IL-1B inflam inh inconclusive
Cc1ccc(CN2CCOc3ccc(CN4CCC(Oc5cccnc5)CC4)cc3C2)o1	none (no result: IL-1B inflam inh, ATXN2 expr inh, USP2a block, USP1-UAF1 inh)
Cc1c(N2C(=O)CSC2=S)c(=O)n(-c2ccccc2)n1C	IL-1B inflam inh -77.4
CC1(c2ccccc2)NC(=O)N(CC(=O)Nc2cccc(/C=C/c3ccccn3)c2)C1=O (centres undefined)	IL-1B inflam inh -53.2
CC(=O)Nc1cc2c(cc1[N+](=O)[O-])-c1ccc(F)cc1C2	IL-1B inflam inh -81 (no result: USP2a block)
O=C(CNC1CCCCCC1)Nc1ccc(N2CCCC2)cc1	none (no result: IL-1B inflam inh, ATXN2 expr inh, ATXN viability, USP1-UAF1 inh)
CC(C)Cc1ccc(-c2cc3nc(NCCOc4ccccc4)ccn3n2)cc1	none (no result: USP2a block, USP1-UAF1 inh)
Cc1ccc(C2=NNC(=O)C(c3ccc(Cl)cc3)C2)cc1 (centres undefined)	none
CCCCNCCOc1ccccc1-c1ccccc1	IL-1B inflam inh -60
COc1cccc(Nc2nc(-c3ccccc3O)nc3ccccc23)c1	none
CC12CCC3c4ccc(OCC(=O)O)cc4CCC3C1CCC2=O (centres undefined)	none (no result: USP2a block)
COc1ccc(Nc2nc(-c3ccccc3F)nc3ccccc23)cc1OC	IL-1B inflam inh -60.8
COc1ccc(-c2nc3sc(CCNC(=O)c4cc(Cl)ccc4OC)c(C)n3n2)cc1	ATXN2 expr inh inconclusive, ATXN viability 25.1µM (no result: IL-1B inflam inh, USP2a block)
O=C(NCCN1Cc2ccccc2OC(c2ccccc2F)C1)c1ccco1 (centres undefined)	none (no result: IL-1B inflam inh, ATXN2 expr inh, USP2a block, USP1-UAF1 inh)
CCOC(=O)CCN(C(=O)Nc1ccccc1)C1CCCCC1	none (no result: USP2a block)
O=C(O)CC(C(=O)O)N1C(=O)/C(=C/C=C/c2ccco2)SC1=S (centres undefined)	USP2a block inconclusive, ATXN viability inconclusive, USP1-UAF1 inh inconclusive
CC(C)(C)c1ccc(C(O)c2ncc(-c3ccc(F)cc3)[nH]2)cc1 (centres undefined)	IL-1B inflam inh -67, ATXN2 expr inh inconclusive, ATXN viability inconclusive (no result: USP2a block, USP1-UAF1 inh)
CCCCc1ccc(NC(=O)CSc2nc(=O)n(CCN3CCOCC3)c3c2CCC3)cc1	IL-1B inflam inh -70.1
O=C(CN1CCCCC1)Nc1cc(Cl)ccc1Cl	none
Cc1cccc(NC(=O)Cn2c(=O)n(Cc3nc(-c4ccccc4)no3)c(=O)c3ccccc32)c1	none (no result: IL-1B inflam inh, ATXN2 expr inh, USP2a block, ATXN viability)
COc1ccc2cc(C(c3nnnn3C(C)(C)C)N3CCc4ccccc4C3)c(=O)[nH]c2c1 (centres undefined)	none (no result: IL-1B inflam inh, ATXN2 expr inh, ATXN viability, USP1-UAF1 inh)
CC1CCN(S(=O)(=O)c2ccc(NC(=O)CN3CCCCCC3)cc2)CC1	IL-1B inflam inh -50.2
COc1cc2[nH]c3c(=O)n4c(nc3c2cc1OC)SCCC4	IL-1B inflam inh -61.3
O=C(/C=C/c1ccc(Cl)cc1)N1CCN(c2c(Cl)cccc2[N+](=O)[O-])CC1	IL-1B inflam inh -76, ATXN viability inconclusive
C#CC[N+](C)(C)CC#Cc1ccc(C)cc1	IL-1B inflam inh inconclusive
O=C1/C(=C/c2ccc(N3CCCC3)cc2)NC(=S)N1C1CC1	IL-1B inflam inh -77.1, USP1-UAF1 inh inconclusive
CC(NC(=S)Nc1ccc(OC(F)F)c(Cl)c1)C(C)(C)C (centres undefined)	IL-1B inflam inh -96.4
COCC(C)OC(=O)C(C#N)c1nc2ccccc2nc1N1CCN(Cc2ccccc2)CC1 (centres undefined)	IL-1B inflam inh -56
COc1cc(Cl)c(S(=O)(=O)N2CCCC2)cc1Cl	none
CCC(C)(C)n1nnnc1C(c1cc2ccc(OC)cc2[nH]c1=O)N1CCc2ccccc2C1 (centres undefined)	IL-1B inflam inh -65, USP1-UAF1 inh inconclusive
CCn1c(-c2ccccc2)csc1=Nc1ccc(O)cc1	IL-1B inflam inh -95
COc1ccc(CNCc2ccncc2)c(OC)c1	none
O=C(Nc1cccc2ccccc12)c1ccc([N+](=O)[O-])o1	IL-1B inflam inh -97.1 (no result: ATXN2 expr inh)
COc1ccc(S(=O)(=O)N2CCCOC2CNC(=O)C(=O)NCCc2ccco2)cc1 (centres undefined)	none
CCc1nc2ccc(C(=O)NCCCn3ccnc3)cn2c1N(C)Cc1cc2ccccc2s1	IL-1B inflam inh inconclusive (no result: USP2a block, USP1-UAF1 inh)
O=C1/C(=C/c2cccnc2)SC(=S)N1C1CCS(=O)(=O)C1 (centres undefined)	IL-1B inflam inh -93.1
Cc1cc(C)cc(NC(=O)CSc2oc(-c3cccs3)nc2S(=O)(=O)c2ccc(Br)cc2)c1	none (no result: IL-1B inflam inh, USP2a block)
O=C(NC1CC(=O)N(c2ccc3c(c2)OCCO3)C1)N1CCCCC1 (centres undefined)	none
Cc1cc(C)nc(NC(=O)c2c(F)c(F)c(F)c(C(=O)Nc3cc(C)cc(C)n3)c2F)c1	IL-1B inflam inh -69.1, ATXN viability inconclusive (no result: USP2a block)
COc1ccc2nc(C)cc(N3CCOCC3)c2c1	none
Cc1ccc(OCC(=O)N2N=C(c3ccc(Cl)cc3)CC2c2ccco2)c([N+](=O)[O-])n1 (centres undefined)	IL-1B inflam inh -54
CCOc1ccc(-c2cc(-c3nc(-c4ccc(C)cc4)no3)[nH]n2)cc1	none (no result: IL-1B inflam inh, ATXN2 expr inh, USP2a block, ATXN viability)
COc1ccc(-c2cccc(-c3cc(=O)oc4ccc(C(C)(C)C)cc34)c2)cc1	none
Cc1cc(-c2ccc(CC(=O)Nc3ccc(-c4cccnc4)cc3)cc2)ccn1	none (no result: IL-1B inflam inh, USP2a block, ATXN viability, USP1-UAF1 inh)
CCCCCCSc1ccc(-c2nc3ccc(C)cn3c2NCc2ccccc2)cc1OC	IL-1B inflam inh -53!, ATXN2 expr inh inconclusive, ATXN viability inconclusive
